In PubChem BioAssay:
Calls of active or inactive are those of the source.

Assay: JC-1 mitochondrial signal, unstimulated adipocytes – cell-based, JC-1 fluorescence, 3T3-L1 adipocytes, 24 h, 100 nL compound, profiling panel (AID 1168); note: test concentration not given here
Conditions: JC-1 mitochondrial fluorescence, higher = more signal, called active from +8 up or from −8 down

z-score, inactive:
CO[C@H]1COC(=O)CCC[C@H](C)[C@H](OC)COC(=O)CC=C[C@@H]1C -1.7
CCO[C@H](c1cc(OC)cc([N+](=O)[O-])c1OC)[C@H](C)[C@@H](OC)[C@H](C)C=CCC(=O)OC -0.476
O=C1[C@H]2[C@H]3[C@H](O)[C@H](O)CC(=NOC[C@@H](O)COCc4ccco4)[C@@H]3CC[C@H]2C(=O)N1Cc1ccccc1 -0.278
COC(=O)CC=C[C@@H](C)[C@@H](C=NOC[C@@H](O)COCc1ccco1)OC 0.499
C[C@@H](c1ccccc1)N1C(=O)[C@H]2[C@H]3[C@H](O)[C@H](O)CC(=NNC(=O)OCc4ccccc4)[C@@H]3CC[C@H]2C1=O -0.762
CCOC(=O)[C@H](Cc1ccccc1)NC(=O)CCC1CC(OC(=O)NCc2ccc3c(c2)OCO3)CC2(CCCC(COC(=O)NCCOC)O2)O1 (stereo partly specified) -0.844
CCOC(=O)CCN1C(=O)[C@H]2[C@H]3[C@H](O)[C@H](O)CC(=NNC(=O)OCc4ccccc4)[C@H]3CC[C@H]2C1=O -0.223
COc1ccc(O[C@H]2C=C[C@@H](c3ccccc3)O[C@@H]2COC(=O)CCC(C)=NOC[C@@H](O)COCc2ccco2)cc1 0.0665
CCCCOC(OCCCC)C(O)CSc1ccc2ccccc2c1 (stereo unspecified) -0.239
CC(C)CON=C1C[C@@H](O)[C@@H](O)[C@@H]2[C@@H]3C(=O)N(Cc4ccc5c(c4)OCO5)C(=O)[C@@H]3CC[C@@H]12 0.115
COC(=O)[C@H](C)NC(=O)CCC1CC(OC(=O)NCCc2ccc(F)cc2)CC2(CCCC(COC(=O)NCCc3ccccc3OC)O2)O1 (stereo partly specified) 0.766
CCN1C(=O)[C@H]2[C@@H]3C(=CC[C@H]2C1=O)C(=O)[C@H]1O[C@H]1[C@H]3O 0.772
C[C@H]1CC[C@@H](C(=O)O)N[C@@H]1c1cccc(N2CCCC2=O)c1 0.574
CCOC(=O)CCN1C(=O)[C@H]2[C@H]3[C@H](O)[C@H](O)CC(=NO[C@@H]4O[C@H](CO)[C@@H](O)[C@H](O)[C@H]4O)[C@H]3CC[C@H]2C1=O -0.647
O=C1C2=CC[C@H]3C(=O)N(Cc4ccccc4)C(=O)[C@H]3[C@H]2[C@H](O)[C@@H]2O[C@H]12 1.02
CC(CCC(=O)OC[C@H]1O[C@H](C#Cc2ccccc2)C=C[C@@H]1Oc1ccc(C)cc1)=NO[C@@H](C)c1cc(-c2c(C)cc(C)cc2C)no1 -0.495
CO[C@@H]1[C@H](O)CO[C@H]1C=Cc1ccccc1 -0.267
COc1ccc(O[C@H]2C=C[C@@H](c3ccccc3)O[C@@H]2COC(=O)NCc2cccc3ccccc23)cc1 -0.351
CCOC(=O)CCN1C(=O)[C@H]2[C@@H]3C(=CC[C@H]2C1=O)C(=O)[C@H]1O[C@H]1[C@H]3O 0.501
COC(=O)[C@H](Cc1ccccc1)NC(=O)[C@@H](C)CO -0.218
CC(CCC(=O)OC[C@H]1O[C@H](C#Cc2ccccc2)C=C[C@@H]1Oc1ccc(C)cc1)=NO[C@H](C)c1cn([C@@H]2COC[C@H]2O)nn1 -4.6e-05
COC(=O)[C@H](C)NC(=O)CC=C[C@@H](C)[C@@H]1C=C[C@H](O)[C@@H](CO)O1 -1.04
COc1ccc(O[C@H]2C=C[C@@H](c3ccccc3)O[C@@H]2CON=C(C)CCN2CCCc3nc(C)c(C)cc32)cc1 -0.853
COC(=O)[C@H](CCSC)NC(=O)CC=C[C@@H](C)CO -0.645
CC(CCN1CCc2nc(-c3ccccc3)c(-c3ccccc3)cc2C1)=NO[C@@H](C)c1cc(-c2c(C)cc(C)cc2C)no1 -1.15
CCOC(=O)[C@H](CC(C)C)NC(=O)CCC1CC(OC(=O)NCc2ccc3c(c2)OCO3)CC2(CCCC(COC(=O)NCCc3ccc(Cl)cc3)O2)O1 (stereo partly specified) 0.526
CN1CCc2nc(-c3ccccc3)c(-c3ccccc3)cc2C1 -0.53
CC(C)CON=C1C[C@@H](O)[C@@H](O)[C@@H]2[C@@H]3C(=O)N([C@@H](C)c4ccccc4)C(=O)[C@@H]3CC[C@@H]12 -0.72
CC(CCC(=O)OC[C@H]1O[C@H](C#Cc2ccccc2)C=C[C@@H]1Oc1ccc(C)cc1)=NOC[C@@H](C)[C@H](OCc1ccccc1)C(C)C -1.77
CC1(C)O[C@H]2OC([C@H](O)CON3C(=O)c4ccccc4C3=O)[C@H](O)[C@H]2O1 (stereo partly specified) -0.143
C#CCCCON=C1C[C@@H](O)[C@@H](O)[C@@H]2[C@@H]3C(=O)N(CC)C(=O)[C@@H]3CC[C@H]12 -0.625
CCCC[C@H]1CN2[C@@H](CC[C@@H](C)[C@@H]2c2ccc(Br)cc2)C(=O)O1 -0.206
C[C@@H]1CC[C@H]2C(=O)O[C@@H](CN=[N+]=[N-])CN2[C@H]1c1ccc(Br)cc1 -0.62
CCOC(=O)[C@H](CC(C)C)NC(=O)CCC1CC(OC(=O)NCc2ccc3c(c2)OCO3)CC2(CCCC(COC(=O)NCCc3ccccc3OC)O2)O1 (stereo partly specified) -0.104
CCCNC(=O)OC[C@H]1O[C@H](CCON=C2C[C@@H](O)[C@@H](O)[C@@H]3[C@@H]4C(=O)N(CC)C(=O)[C@@H]4CC[C@@H]23)C=C[C@@H]1Oc1ccc(OC)cc1 -0.245
COCOc1ccc(Br)cc1C(=O)C=Cc1ccc2c(c1)OCO2 0.0274
